sPLA2-III inh – human group III sPLA2 inhibitors, primary screen, biochemical, QFRET, BODIPY PC-A2 liposome substrate; Group 3 secretory phospholipase A2 (Homo sapiens), Q9NZ20; QFRET BODIPY PC-A2 liposome hydrolysis, fluorescence; inhibition, % at 12.2 µM; 0.56% of 370,000 active;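 active = inhibition above mean plus 3 SD of compounds lying within the high and low control bounds, cut at about 19% in these data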;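 note: 0% = median of test compound wells and 100% = no enzyme DMSO wells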
AHR act – AHR activators, primary screen, cell-based, luminescence, luciferase reporter, human; Aryl hydrocarbon receptor (Homo sapiens), P35869; AHR-responsive luciferase reporter cells; activation, % at 5 µM; 2.5% of 320,000 active; AID 2796, 2010; in the data active = activation above about 47%;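 note: 0% = vehicle wells and 100% = reference agonist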
PLC-beta3 inh – human PLC-beta3 inhibitors, primary screen, biochemical, fluorescence; inhibition, % at 12.2 µM; Purified PLC-beta3, fluorogenic substrate; AID 720704, 2013; 1-phosphatidylinositol 4,5-bisphosphate phosphodiesterase beta-3 (Homo sapiens), Q01970; 0.18% of 370,000 active; in the data active = inhibition above about 11%;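 note: 0% = median of compound wells on plate and 100% = full blocker control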
CR mimetic SO – reduction of superoxide in aged yeast, primary screen, HTS | S. cerevisiae aged cells, superoxide DHE fluorescence; stronger effect = lower value | superoxide response (% of plate mean), % at 10 µM | 0.18% of 330,000 active;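 active = superoxide response under a set limit, about three screen SD below normal, cut at about 65% in these data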;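 note: yeast aged for seven days with compound at 30 °C before DHE staining; 100% = average MFI of all compound-treated wells on the plate with controls excluded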
PLCg1 inh – PLC-gamma1 enzyme inhibitors, primary screen, biochemical, fluorescence, purified enzyme | 1-phosphatidylinositol 4,5-bisphosphate phosphodiesterase gamma-1 (Homo sapiens), P19174 | fluorogenic substrate | inhibition, % at 12.2 µM | 0.84% of 370,000 active | AID 720700, 2013; in the data active = inhibition above about 9.5%
HIF act – HIF pathway transcriptional activators, primary screen, cell-based, U2OS HRE-luciferase, luminescence; U2OS HRE-luciferase reporter; normalized: DMSO 0%, desferrioxamine 100%; activation, % at 7.5 µM (by protocol); 0.32% of 300,000 active; AID 1910, 2009;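 active = mean activation of at least 10% of the iron chelator positive control signal, with at least half of replicates also reaching 10%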
* marks the source's active call; other numbers are inactive results; i = inactive; . = no result given. The list is not random: actives were taken first. Their share in the collection is about 3.9%.

SMILES	sPLA2-III inh	AHR act	PLC-beta3 inh	CR mimetic SO	PLCg1 inh	HIF act
COc1ccc([C@@]23CCN=C2c2[nH]c4ccccc4c2CCN3)c(N)c1	0	.	-25	.	-17	.
Cc1ccc(C(=O)c2oc3ccccc3c2NC(=O)c2cc(-c3ccccc3O)n[nH]2)cc1	1	51*	5	97	-2	-1
COc1ccc(C(=O)/C=C2\Sc3ccccc3N2C)cc1	8	50*	-65	123	-71	3
COc1ccc(C(=O)Nc2cc(OC)cc(OC)c2)cc1	-8	57*	-2	99	-3	3
N#Cc1ccc(OCC(=O)N[C@@H](Cc2ccccc2)c2nc3ccccc3[nH]2)cc1	-5	.	-5	.	4	.
C/C(=N\NC(=O)CC1N=C(Cc2ccccc2)NNC1=O)c1ccncc1 (configuration not stated)	-5	57*	3	108	1	-2
Cc1ccc(Sc2cnn(-c3ccccc3)c(=O)c2Cl)cc1	-5	61*	-5	100	-4	0
O=C(NNC(=O)c1cc2cc3ccccc3nc2s1)c1cccc(C(F)(F)F)c1	-3	48*	-20	106	-15	0
C#CCNC(=O)C1=C[C@@H](c2cn(C(C)=O)c3ccccc23)C[C@@H](OCCCCO)O1	2	65*	-25	110	-17	1
CCCOc1ccc(N2CC(C(=O)NCCc3ccc(OC)c(OC)c3)CC2=O)cc1 (configuration not stated)	-1	8	-3	96	2	0
O=C(NNS(=O)(=O)c1ccccc1)c1cc2cc3ccccc3nc2s1	-39	36	-29	89	-24	2
C=CCC(CC=C)(NC(=O)c1ccccc1C)c1ccccc1	11	0	10	112	4	0
O=C(NC1CCCCN(Cc2cccc(Cl)c2)C1=O)c1ccccc1 (configuration not stated)	0	.	2	.	2	.
Cc1ccc(-c2nc3ccccc3c(=O)n2CCCn2ccnc2)cc1	-6	5	-3	92	-1	0
Cc1nc2ccc(NC(=O)c3c(Cl)cccc3Cl)cc2c(=O)[nH]1	4	.	-14	.	-9	.
COC(=O)c1cnc(SCC(=O)c2ccccc2)n1C	-22	4	-2	107	0	0
CCOc1ccc(C(=O)NCC(=O)NCC(c2ccco2)N2CCCCC2)cc1 (configuration not stated)	1	2	-1	77	2	.
O=c1[nH]c2cc3c(cc2cc1CN(CCCO)Cc1nnnn1Cc1ccc(F)cc1)OCO3	-2	54*	-36	103	-32	0
CCOC(=O)c1sc(N(Cc2ccccc2)C(=O)COC(=O)c2ccc(O)cc2)nc1C	-26	4	-2	101	5	10.0*
NC(=O)Nc1cccc2ccccc12	2	4	-15	99	-12	-1
Clc1ccccc1OCc1nc(-c2ccc(Br)o2)no1	-4	61*	-2	101	1	2
CC(C)Oc1ccc(S(=O)(=O)N2CCOCC2)cc1NC(=O)CSC(=S)N1CCCC1	-3	.	-1	.	1	.
CC(=O)n1cc([C@@H]2C=C(C(=O)NCc3ccccc3)O[C@H](OCCCCO)C2)c2ccccc21	-15	73*	-25	97	-23	-3
CN(C)Cc1ccccc1Sc1ccc2c(c1)CCCC2	-4	3	5	110	3	0
CCOC(=O)NN1C(=O)c2ccccc2NC1c1ccc(N(C)C)cc1 (configuration not stated)	-5	1	-289	101	-271	2
SMILES	sPLA2-III inh	AHR act	PLC-beta3 inh	CR mimetic SO	PLCg1 inh	HIF act
O=C(CCN1C(=O)c2ccccc2C1=O)NCc1ccc(Cl)cc1	2	-5	0	98	2	1
CCCCCCCCN1C(=O)N2Cc3ccccc3C2CS1(=O)=O (configuration not stated)	0	.	0	.	-2	.
Nc1ccc(-c2nc3ccc(N)cc3o2)cc1	7	18	i	102	i	.
Cc1cc(NC(=O)COc2ccc3ccccc3c2)no1	3	-1	-4	93	2	1
Cc1nc(NCCCn2ccnc2)c2ccccc2n1	2	57*	-3	116	-2	0
O=C(O)c1cccc(N2C(=O)/C(=C/c3ccc(SCc4ccc(Cl)cc4)o3)SC2=S)c1	-16	.	-4	.	32*	.
O=[N+]([O-])c1ccc(SCc2ccncc2)nc1	3	1	-6	108	1	0
Cn1c(NC(=O)/C=C/c2ccc(Cl)c(Cl)c2)cc(=O)n(C)c1=O	14	22	-6	101	-4	0
Cn1c2ccccc2c2cc(C(=O)N3CCN(CCO)CC3)sc21	0	68*	-5	103	1	0
c1cncc(-c2nc(NCCCn3ccnc3)c3ccccc3n2)c1	-6	75*	-15	93	-8	1
CC(=O)NNC(=O)c1cc2c3ccccc3n(C)c2s1	0	75*	-33	107	-22	-2
c1ccc(-c2nc(NCCCn3ccnc3)c3oc4ccccc4c3n2)cc1	-35	82*	1	89	-4	1
O=C(Nc1c(C(=O)c2ccccc2)oc2ccccc12)c1cc(-c2ccccc2O)n[nH]1	-4	68*	-4	109	-2	0
COc1ccc(-n2c(COc3ccc(C)cc3)n[nH]c2=S)cc1	15	-1	-5	110	-1	-1
CC(Oc1ccccc1)C(=O)N=Nc1c(O)[nH]c2ccc([N+](=O)[O-])cc12 (configuration not stated)	-2	63*	0	119	1	0
C/C(=N\Nc1cc(C(F)(F)F)ccc1Cl)c1ccccc1O	0	5	2	137	0	0
Cc1ccc(C)c(OCC(=O)Nc2cc(NC(=O)COc3cc(C)ccc3C)cc(C(=O)O)c2)c1	-25	1	-9	108	-2	-8
C=CCn1c2ccccc2c2nnc(SCN3C(=O)c4ccccc4C3=O)nc21	13	78*	-5	105	-2	0
COc1ccc(N(CC(O)Cn2c3ccccc3c3ccccc32)S(=O)(=O)c2ccccc2)cc1 (configuration not stated)	-29	55*	-15	89	-13	0
COc1ccc(C)cc1NC(=O)Nc1cnccn1	-2	57*	-4	120	0	-1

Screens: PubChem BioAssay, several laboratories
